Screening results (PubChem)
Only some compounds are listed: those with a hit (about 1.4% of all), similar ones and a draw of the others.
RecA splice inh: Mtb RecA intein splicing inhibitors, primary screen, biochemical, fluorescence, HTS; cell-free RecA intein splicing; inhibition, % (test concentration not listed); hit rate 0.75% among 290,000; in the data active = inhibition above about 30%;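 note: 0% = vehicle wells and 100% = reference inhibitor control wells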
Mtb hypoxia inh: PubChem AID 1159583 | M. tuberculosis hypoxia-regulated fluorescent reporter, fluorescence | fluorescence inhibition, % (concentration not given with the values) | hit rate 0.1% among 300,000; in the data active = fluorescence inhibition mostly above about 23%, no sharp cut-off; inactive = mostly below about 17%
3CLpro inhibitor: SARS-CoV 3CLpro protease inhibitors, primary screen, biochemical, quenched FRET | Replicase polyprotein 1ab (Severe acute respiratory syndrome coronavirus), P0C6X7 | recombinant SARS-CoV 3CLpro, quenched FRET peptide cleavage | inhibition, % at 6 µM | hit rate 0.14% among 290,000 | AID 1706, 2009; in the data active = inhibition above about 12%
BJeLR lethal: MLPCN primary cell-based screen for lethality selective to Ras in HRASV12 cells; BJeLR (HRASV12) viability, CellTiter-Glo ATP luminescence, 48 h; inhibition, % (test concentration not listed); hit rate 0.17% among 300,000; AID 1554, 2009; in the data active = inhibition above about 50%
PrP 5UTR inh: inhibition of PrP 5' UTR reporter expression. inhibition, % (concentration not given with the values). AID 488862, 2010. cell-based PrP 5' UTR mRNA reporter, plate reader. hit rate 0.35% among 340,000; in the data active = inhibition above about 52%; note: 0 = median of the neutral control wells
PrPC TRFRET: inhibitors of human cell surface prion protein PrPC, primary screen, cell-based, TR-FRET; TR-FRET read-out; inhibition, % at 13.8 µM; hit rate 0.43% among 370,000; AID 720596, 2013; in the data active = inhibition above about 24%; note: 0% = median of the test wells and 100% = reference compound wells
PrPC confirm: confirmation of inhibitors of cell surface human prion protein, confirmation, cell-based, TR-FRET; shares compounds with PrPC TRFRET; cell surface PrPC level; inhibition, % at 13.8 µM; hit rate 65% among 1,500; in the data active = inhibition above about 25%
LD9 cytotox: cytotoxicity in LD9 cells, cytotoxicity control for cell surface PrPc inhibitor project, cell-based, luminescence, high throughput; AID 743201, 2013; luminescence viability; shares compounds with PrPC TRFRET; inhibition, % at 13.8 µM; hit rate 29% among 1,500; in the data active = inhibition above about 9.5%
Numbers without * were called inactive; · = no result shown.

SMILES	RecA splice inh	Mtb hypoxia inh	3CLpro inhibitor	BJeLR lethal	PrP 5UTR inh	PrPC TRFRET	PrPC confirm	LD9 cytotox
CCc1nc(SCC(=O)OC(C)C)c2ccccc2n1	12	1	2	-1	-12	83*	97*	-6
O=S(=O)(Nc1cccnc1)c1ccc(Br)c2ccccc12	0	-1	0	-12	-16	36*	43*	-5
CCCCC1=CC2=C(c3ccco3)C(=O)C(C)(OC(=O)c3ccc(OC)cc3)C(=O)C2=CN1CCc1ccccn1 (stereo not given)	-4	-6	·	5	-11	26*	33*	-3
CN(C)S(=O)(=O)c1ccc(-c2csc(NN=Cc3ccc(O)cc3)n2)cc1	·	3	·	·	·	·	·	·
O=S(=O)(c1ccccc1)N(CC(F)(F)F)c1ccc(C(O)(C(F)(F)F)C(F)(F)F)cc1	·	·	·	·	·	33*	14	-3
CCOC(=O)/C=C/S(=O)(=O)c1ccc(NC(C)=O)cc1	-1	25	5	-7	-21	89*	-10	98*
COc1cc(OC)cc(-c2nnc(SCC(=O)N(C(C)C)C(C)C)o2)c1	-1	6	1	1	-14	7	·	·
CC(=O)c1sc(NC(=O)COc2ccccc2)nc1C	-4	18	-2	-7	-50	12	·	·
CN(C)CCCNc1nc(-c2ccccc2)nc2ccccc12	0	-10	-3	-4	-16	-1	·	·
Cc1ccc(S(=O)(=O)N(C(=O)c2ccncc2)c2ccc3oc4c(c3c2)CCCC4)cc1[N+](=O)[O-]	-2	5	11	-10	-27	9	·	·
CCOC1OC(C(=O)N2CCN(Cc3ccc4c(c3)OCO4)CC2)=CC(C2CCCCC2)C1CCCO (stereo not given)	·	1	·	·	·	·	·	·
Cc1ccc(OCc2nc3ccccc3n2C(C)C(=O)Nc2c(C)cccc2C)cc1 (stereo not given)	·	·	·	·	·	33*	26*	-3
CC1CCCN(c2ccc(C(=O)Nc3ccc4c(c3)OCO4)cc2[N+](=O)[O-])C1 (stereo not given)	8	2	-2	-5	-13	31*	40*	9
CC(=O)Nc1ccc(-c2ccnc(-c3ccc(NC(C)=O)cc3)n2)cc1	0	4	-3	-1	-17	58*	56*	-5
N#C/C(=C(/O)C(Cl)c1ccccc1)c1nc2ccccc2s1 (stereo not given)	9	-2	7	-7	-40	43*	38*	-2
Cc1ccccc1-c1nnn(CC(N)=NO)n1	·	6	·	·	·	·	·	·
C=C1C(C)C2C(Cc3ccccc3)NC(=O)C23OC(=O)/C=C/C(O)CCCC(C)C/C=C/C3C1O (stereo not given)	·	·	·	·	14	26*	17	14*
O=C1C2C(C(=O)N1N=Cc1cccc([N+](=O)[O-])c1)C1C=CC2C12CC2 (stereo not given)	·	4	·	·	·	·	·	·
Nn1c(SCc2ccc(Br)cc2)nnc1-c1n[nH]c2c1CCC2	·	·	·	·	·	25*	19	8
CC(C)n1c(C=CC(O)CC(O)CC(=O)O)c(-c2ccc(F)cc2)c2ccccc21 (stereo not given)	·	-8	·	·	·	·	·	·
N#CNC(=Nc1cccc(F)c1)SCc1ccccc1F	2	0	-3	5	-5	26*	17	8
COc1cccc(-n2nc3c(=S)[nH]nc(C)c3c2C)c1	-2	0	-2	-5	-17	17	·	·
CC(C)(C)C1C=C(C(=O)O)OC(OCc2ccc(CO)cc2)C1 (stereo not given)	·	22	·	·	·	·	·	·
CN(C)S(=O)(=O)Oc1cccc(C(=O)Nc2cccc(Cl)c2)c1	·	9	1	12	-48	24*	22	20*
COC(=O)C=CCC(C)OS(N)(=O)=O (stereo not given)	·	4	·	·	·	·	·	·
SMILES	RecA splice inh	Mtb hypoxia inh	3CLpro inhibitor	BJeLR lethal	PrP 5UTR inh	PrPC TRFRET	PrPC confirm	LD9 cytotox
COc1cc(C=NNC(=O)c2ccccc2)ccc1O	·	2	·	·	·	·	·	·
CC(=O)Nc1c(I)c(C(=O)NC2C(O)OC(CO)C(O)C2O)c(I)c(N(C)C(C)=O)c1I (stereo not given)	·	11	·	·	·	·	·	·
O=C(O)c1cccc(NN=Cc2sc(N3CCOCC3)nc2-c2ccccc2)c1	·	18	·	·	·	·	·	·
CCSCCOC(=O)C1=C(C)N(C)C(=O)NC1c1cc(OC)ccc1OC (stereo not given)	2	15	-7	4	-2	43*	30*	-3
COC(=O)CC1c2cc(C(F)(F)F)ccc2S(=O)(=O)N1C1CCCCC1 (stereo not given)	·	21	·	·	·	·	·	·
COC(CC1OC1C(=O)COCc1ccccc1)OC (stereo not given)	·	9	·	·	·	·	·	·
CCCOP(=O)(OCCC)c1nc(-c2ccccc2)oc1NCc1ccccc1	0	-1	3	6	-8	28*	14	-6
NC(=S)NN=Cc1nccc2c(C(F)(F)C(F)(F)C(F)(F)F)cccc12	·	·	·	·	·	28*	29*	60*
CC(=O)N1CCCc2cc(S(=O)(=O)N3CCCC(C(=O)Nc4cccc(F)c4)C3)ccc21 (stereo not given)	1	-3	-8	9	-11	36*	24*	11*
CCOC(=O)C1C2COc3cc(OC)ccc3C2N2C(=O)CN(Cc3ccc(OC)cc3)C(=O)[C@@]12C (stereo not given in full)	·	-2	·	·	·	·	·	·
CCCCCCCCn1c2c(c(=N)c3ccccc31)CCC2	10	21	-5	29	-19	29*	44*	38*
COC(=O)c1nn(-c2ccc3c(c2)OCO3)cc1O	-1	-4	-1	5	-68	10	·	·
Cc1nc(Nc2nc(CSc3nc4ccccc4[nH]3)cc(=O)[nH]2)nc2ccccc12	-1	·	2	-8	4	34*	46*	20*
Cc1nn(Cc2ccc(Cl)c(Cl)c2)c(C)c1NC(=O)c1cc(CC(C)C)on1	-2	9	5	3	-8	49*	51*	1
COC(=O)N/N=C/c1ccc(OS(=O)(=O)c2ccc(C)cc2)c(OC)c1	5	·	4	0	-7	8	·	·
Cc1n[nH]c(=S)c2nn(-c3cccc(Cl)c3)c(C)c12	-1	3	5	-11	·	36*	67*	-4
